Source: PubChem BioAssay (The Scripps Research Institute Molecular Screening Center)
HGIII-sPLA2 inh = Blocks human group III sPLA2 activity; Q9NZ20; QFRET BODIPY PC-A2 liposome hydrolysis, fluorescence; inhibition, % at 12.2 µM; 0.56% of 370,000 active; AID 743126;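 active = inhibition above mean plus 3 SD of compounds lying within the high and low control bounds, cut at about 19% in these data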;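 note: 0% = median of test compound wells and 100% = no enzyme DMSO wells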
Target sequence (Q9NZ20 whole entry, looked up): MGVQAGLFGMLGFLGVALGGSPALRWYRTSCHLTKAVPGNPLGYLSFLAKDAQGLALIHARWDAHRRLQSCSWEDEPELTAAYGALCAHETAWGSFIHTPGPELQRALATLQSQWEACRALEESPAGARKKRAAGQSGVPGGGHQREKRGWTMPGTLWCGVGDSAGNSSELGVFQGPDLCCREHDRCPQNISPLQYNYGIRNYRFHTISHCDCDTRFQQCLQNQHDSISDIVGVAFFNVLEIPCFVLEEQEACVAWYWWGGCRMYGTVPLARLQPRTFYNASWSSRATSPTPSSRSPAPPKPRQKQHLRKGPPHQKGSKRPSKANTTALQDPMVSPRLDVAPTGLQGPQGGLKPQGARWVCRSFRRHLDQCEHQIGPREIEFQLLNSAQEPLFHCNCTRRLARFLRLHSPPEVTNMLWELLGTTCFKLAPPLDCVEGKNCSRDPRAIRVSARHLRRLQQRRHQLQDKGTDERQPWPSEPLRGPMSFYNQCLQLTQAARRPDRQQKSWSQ
PLC-beta3 inh = blocks human PLC-beta3 enzyme activity; Q01970; Purified PLC-beta3, fluorogenic substrate, fluorescence; inhibition, % at 12.2 µM; 0.18% of 370,000 active; AID 720704; in the data active = inhibition above about 11%;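 note: 0% = median of compound wells on plate and 100% = full blocker control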
PLC-gamma1 inh = blocks human PLC-gamma1 enzyme activity | inhibition, % at 12.2 µM | P19174 | purified PLC-gamma1, fluorogenic substrate, fluorescence | AID 720700 | 0.84% of 370,000 active; in the data active = inhibition above about 9.5%
DAGLB inh = blocks human DAGLB lipase activity. Q8NCG7. HEK293T DAGLB membrane lysate, EnzChek fluorogenic substrate. inhibition, % at 5.17 µM. 0.059% of 340,000 active. AID 504411; in the data active = inhibition above about 34%;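 note: 0% = enzyme with vehicle and 100% = wells lacking enzyme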
sPLA2 confirm = human GIII-sPLA2 inhibition, confirmation; shares compounds with HGIII-sPLA2 inh; 34% of 2,000 active; inhibition, % at 12.2 µM; recombinant hGIII-sPLA2, BODIPY PC-A2 QFRET fluorescence; AID 743280;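 active = mean inhibition across triplicates above the hit cutoff set in the earlier primary screen, cut at about 19% in these data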;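 note: 0% = enzyme with DMSO and 100% = DMSO wells lacking enzyme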
BODIPY interf = 535nm fluorescence interference, HGIII-sPLA2 counter-screen | shares compounds with HGIII-sPLA2 inh | BODIPY FL product fluorescence interference, QFRET | inhibition, % at 12.2 µM | 8.5% of 2,000 active;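 active = average inhibition above the solvent-only control mean plus 3 SD, cut at about 6% in these data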;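 note: 0% = DMSO with substrate plus product and 100% = DMSO with substrate alone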
* marks the source's active call; other numbers are inactive results; i = inactive; / = not tested or not shown. In the library only some 1.5% were active in any assay of this set; here they are far more common.

SMILES	HGIII-sPLA2 inh	PLC-beta3 inh	PLC-gamma1 inh	DAGLB inh	sPLA2 confirm	BODIPY interf
Nc1ncnc2c1ncn2[C@@H]1O[C@H](COS(=O)(=O)O)[C@@H](O)[C@H]1O	9.8	0.7	0.7	-0.3	/	/
COc1ccc2c(c1)OC[C@H]1[C@H]2N2C(=O)c3cc(F)ccc3NC(=O)[C@@]2(C)[C@H]1c1ccccc1	34.6*	-11.8	-6.4	-2.0	7.0	-4.4
c1cc2c3c(cccc3c1)NC1(CCCC1)N2	23.8*	-10.7	-5.6	12.6	19.8*	2.9
COc1ccc(S(=O)CC(=O)Nc2ccccc2Cl)cc1 (stereo not drawn)	-1.9	5.1	3.7	-2.5	/	/
COc1ccc2[nH]c(N=Nc3ccccc3C)c(O)c2c1	24.5*	-2.2	-0.8	10.4	9.7	2.1
CCOC(=O)[C@@]12CCCC=C1N(CCc1ccc(Cl)cc1)C(=O)[C@H]2CC(=O)NCCCCc1ccccc1	-21.6	-2.0	0.7	/	/	/
CCCCCCNC(=O)c1c(N)[nH]c(C(=O)c2ccccc2)c1-c1ccc(O)cc1	2.7	-11.4	0.9	/	/	/
O=C(NCc1ccccc1)O[C@H]1CC[C@@]23CCCN2C(=O)CCC[C@H]3C1	5.6	2.0	-0.5	/	/	/
COc1ccc2c(c1)C1NC(=S)NC(C)(O2)C1C(=O)Nc1ccc(Cl)cc1 (stereo not drawn)	20.0*	-1.5	-1.2	1.3	14.8	-3.4
CC(=O)C1=C(O)C(=O)N(c2cc(C(C)(C)C)on2)C1c1ccc(C(C)C)cc1 (stereo not drawn)	/	/	/	22.3	/	/
CCC(=O)N1CCC(C(=O)NC2CCCc3ccccc32)CC1 (stereo not drawn)	14.7	1.6	0.9	/	/	/
CC/C(=C\c1ccc(N(C)C)cc1)c1ccncc1	22.6*	-102.1	-83.9	-4.7	19.6*	-0.4
O=C1C(=Cc2cccc(Cl)c2)CCc2ccccc21	20.8*	-0.4	0.6	/	-1.3	-2.6
O=C(NNC(=S)Nc1ccc(Br)cc1)c1ccccc1	19.9*	-3.4	-0.7	-1.4	21.7*	6.7*
CCOc1ccc2nc(Cl)c(C3CC(c4ccco4)=NN3S(=O)(=O)c3ccccc3)cc2c1 (stereo not drawn)	28.6*	-91.3	-77.8	13.1	1.7	-13.0
CCOC(=O)CC[C@@H]1CC[C@]2(CCCN(Cc3cccs3)C2)O1	1.1	2.3	2.2	/	/	/
O=C(NN1C(=O)c2ccccc2NC1c1ccccn1)c1ccc([N+](=O)[O-])cc1 (stereo not drawn)	24.9*	-1.4	5.3	1.8	8.8	-4.8
COc1ccc(Cc2noc(-c3ccc([N+](=O)[O-])cc3)n2)cc1OC	21.4*	-9.0	1.5	0.4	0.9	-7.4
COc1ccc(OC)c(NC(=O)O[C@@H]2CC[C@@]34CCCN3C(=O)CCC[C@H]4C2)c1	6.7	0.2	0.1	/	/	/
COc1ccc(CC(N)c2csc(NC(=O)c3cc(C(C)(C)C)nn3Cc3ccccc3)n2)cc1 (stereo not drawn)	24.1*	-0.2	-2.7	/	4.3	-4.6
CCN(CC)CCNC(=O)c1ccc2c(c1NCCO)C(=O)c1ccccc1C2=O	9.9	-9.3	-0.1	/	/	/
O=C(NCc1ccccc1)OC1CCC12CCC(c1ccccc1)CC2 (stereo not drawn)	-6.2	0.2	0.2	/	/	/
OCC(CCc1c[nH]c2ccccc12)c1c[nH]c2ccccc12 (stereo not drawn)	35.1*	-114.5	-85.7	/	9.8	10.2*
CC(C)CC[n+]1ccn(-c2nc3ccccc3nc2[N-]S(=O)(=O)c2ccccc2)c1	-1.0	-252.0	-207.1	0.2	/	/
COc1ccc(-c2nc3ccccc3c(=O)n2Cc2ccccc2)cc1COc1ccc(NC(C)=O)cc1	0.8	-25.5	-16.9	/	/	/
SMILES	HGIII-sPLA2 inh	PLC-beta3 inh	PLC-gamma1 inh	DAGLB inh	sPLA2 confirm	BODIPY interf
O=C(NNc1nc2ccc(Cl)cc2s1)c1cc(-c2cccs2)nc2ccccc12	28.3*	-129.0	-89.5	4.9	34.5*	12.7*
O[C@H](COc1ccc(C(F)(F)F)cc1)CN1CCC(C(O)(c2ccccc2)c2ccccc2)CC1	-17.6	-1.1	-0.1	/	/	/
Cc1ccc(S(=O)(=O)N2CCCC(N3CCOCC3)C2)cc1Cl (stereo not drawn)	19.4*	-1.4	5.8	-3.0	-2.2	-9.5
O=C1CCC[C@H]2C[C@H](NCc3ccco3)CC[C@]23CCCN13	1.9	2.8	0.8	/	/	/
C[C@H](O)[C@@H]1CN2CCc3c([nH]c4cccc(-c5ccccc5)c34)[C@@H]2C[C@@H]1N(C)CC1CCCCC1	1.1	-182.2	-137.3	/	/	/
O=C(N/N=C/c1coc2ccccc2c1=O)c1cc(Br)ccc1O	21.8*	-12.1	-6.6	5.4	13.4	0.8
